The nature of experiment [1]: CCTE_Shafer_MEA_acute_LDH: CCTE's Lactate Dehydrogenase Assay for Cytotoxicity in the Neural Acute Assay, Shafer Lab (AID 2284086; active means hit-call score of the fitted dose curve at least 0.9, where 1 is the maximum;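 further: active means LDH release rises above DMSO vehicle level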). The gist of the method:
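LDH released during 40 min compound exposure of primary rat cortical cultures, quantified by absorbance at 490 nm in collected medium. Fitting direction positive versus DMSO vehicle.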

Experiment [2] is described as follows: CCTE_Shafer_MEA_dev_AB: CCTE's Alamar Blue Assay for Cytotoxicity in the Neural Network Formation Assay, Shafer Lab (AID 2284083; active means hit-call score of the fitted dose curve at least 0.9, where 1 is the maximum;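 further: resazurin reduction fluorescence as viability of cultured neurons; twelve days of exposure from plating with re-dosing on DIV 5 and 9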). The method in brief:
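Fluorescent resazurin reduction serves as the viability read-out, with DMSO as negative control and baseline. Cells were primary rat cortical neurons grown on MEA plates and dosed from day 0 to day 12, treatment renewed on DIV 5 and 9.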
Background: Alamar Blue is a resazurin reagent that responds to reducing activity.

Experiment [3] in a line: CCTE_Shafer_MEA_dev_mutual_information_norm: CCTE's Neural Network Formation Assay for Mutual Information Normalization, Shafer Lab (AID 2284091).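 On AC50: mutual information between electrodes summarised as area under curve across four recording days; potency is for a decrease in mutual information relative to DMSO.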 The gist of the method:
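Shared information across electrodes, tracked on days 5, 7, 9 and 12 of network development and collapsed as trapezoidal area under the curve. Rat cortical cultures were treated continuously from plating, with treatment renewed at feeds on DIV 5 and 9; DMSO baseline, negative-direction fit.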

Experiment [4] in a line: CCTE_Shafer_MEA_dev_correlation_coefficient_mean: CCTE's Neural Network Formation Assay for Mean Correlation Coefficient, Shafer Lab (AID 2284093).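 On AC50: well mean pairwise spike train correlation integrated as AUC over recording days 5 to 12; potency fitted for loss of correlation relative to DMSO vehicle wells.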 The method in brief: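 Read-out: well-mean correlation coefficient of spike trains between electrode pairs, collapsed over four recording days as trapezoidal area-under-the-curve. Developing rat cortical neuron networks grown on MEAs received test chemical continuously from plating.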

A short description of experiment [5]: UKN2_HCS_IMR90_neural_migration: University of Konstanz (UKN) Leist Lab Neural Crest Cell Migration Assay in human induced IMR90 Pluripotent Stem Cells (UKN2) (AID 2284204). To be noted: actives raise or lower the signal. The gist of the method:
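High-content imaging of calcein-AM and Hoechst stained cells quantifies migration into a stopper-defined gap after 24 h compound exposure. Neural crest cells from IMR90 iPSC migrated 24 h in EGF/FGF N2-S medium before dosing; DMSO baseline.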

Experiment [6] can be described thus: IUF_NPC1b_proliferation_BrdU_72hr: Leibniz Research Institute for Environmental Medicine (IUF) 72-hour Neural Progenitor Cell Bromodeoxyuridine (BrdU) Proliferation Assay (NPC1b) (AID 2284207). The method in brief:
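Human fetal cortex-derived (GW 16-19) neural progenitor spheres, 0.25-0.35 mm, one per well in EGF/FGF proliferation medium, exposed to compound for 72 h at 37C, pH 7.2-7.6. BrdU incorporation over the final 16 h read by luminescence ELISA, relative to DMSO.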

Experiment [7] in a line: IUF_NPC1a_proliferation_area_72hr: Leibniz Research Institute for Environmental Medicine (IUF) 72-hour Neural Progenitor Cell Proliferation Area Assay (NPC1a) (AID 2284208). As to the method:
IUF_NPC1 is a cell-based, multiplexed assay that uses hNPC, a human primary neural progenitor cells, with measurements taken at 72 hours after chemical dosing in a 96-well plate. Human neural progenitor cells (hNPC) are generated from human fetal brain cortex at gestational week (GW) 16-19. Grown in suspension culture and under proliferative conditions (proliferation media and growth factors), these cells represent neural progenitor cell proliferation. In the NPC1 assay, hNPC's are exposed to the test compound for 72h. Cell proliferation is assessed as an increase in sphere area using automated phase contrast imaging and as incorporation of Bromodeoxyuridine (BrdU) during DNA synthesis using a luminescence-based cell proliferation ELISA. In parallel, the cell viability is assessed using an alamar blue viability assay and the cytotoxicity using a lactate dehydrogenase dependent membrane integrity assay.IUF_NPC1a_proliferation_area_72hr is one of 4 assay components measured from the IUF_NPC1 assay. It is designed to measure cell proliferation as assessed by an increase in sphere area over 72 h using automated phase contrast imaging.Data from the IUF_NPC1a_proliferation_area component was analyzed at the endpoint IUF_NPC1a_proliferation_area in the positive analysis fitting direction relative to DMSO as the negative control and baseline of activity. Using a type of growth reporter, gain or loss-of-signal activity can be used to understand cell proliferation effects.
After the cell expansion period, the cells are cultured for up to four weeks in which they are passaged every week. Between one to three days after passaging, depending on the size chosen for passaging, spheres at a size of 0.3 mm are used in the assay. For the assessment of neural progenitor cell proliferation, the spheres are plated in poly-Hema coated 96-well U-bottom plates filled with proliferation medium containing growth factors (EGF and FGF). One 0.25 - 0.35 mm big sphere is plated in the middle of each well. Within 3 days NPCs proliferate and grow in size. Cultivation during the test method is performed at 37C and 5% CO2 at a pH of 7.2-7.6. As a positive control, spheres are cultivated in the absence of growth factors (EGF and FGF), which dramatically reduces proliferation. Exposure starts on the plating day (day 0) and is continued over three days, without chemical renewal, until the experiment is terminated. The assay is terminated by the assessment of cell viability, cytotoxicity, and proliferation by BrdU. All endpoints are generated from the same experimental run and from each well/sphere in the 96-well plate.

Experiment [8] in a line: IUF_NPC1_viability_72hr: Viability Assessment at 72 hours in the Leibniz Research Institute for Environmental Medicine (IUF) Neural Progenitor Cell Proliferation Assay (NPC1) (AID 2284209). The method in brief: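 Viability was measured by resazurin-to-resorufin fluorescence (alamar blue) after 72 h of continuous exposure without compound renewal. Each well held one hNPC sphere (gestational week 16-19 fetal cortex, 0.25-0.35 mm) cultured in EGF/FGF proliferation medium at 37C and pH 7.2-7.6.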

A short description of experiment [9]: CCTE_Mundy_HCI_Cortical_Synap_Neur_Matur_NeuriteSpotCountPerNeuriteLength: CCTE's Synaptogenesis and Neurite Maturation Assay in rat cortical cells for Neurite Spot Count per Neurite Length, Mundy Lab (AID 2284210). The method in brief: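 Synaptophysin spots per unit neurite length, measured by automated imaging of MAP2/synaptophysin/Hoechst-stained neurons. Cultures from rat cortex received chemical at DIV 7 with media change through DIV 12; glial growth arrested by AraC at DIV 5; DMSO baseline.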

Experiment [10] can be described thus: UKN4_HCS_LUHMES_neurite_outgrowth: University of Konstanz (UKN) Leist Lab Neurite Outgrowth Assay in human LUHMES cells (UKN4) (AID 2284206). To be noted: actives raise or lower the signal. The method in brief: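 After 24 h compound treatment beginning shortly after replating of 2-day-differentiated LUHMES cells, calcein-AM and H-33342 live staining allowed high-content imaging of neurite area and viability. Fitted bidirectionally against DMSO.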

Several values for one entry are separate records, joined by “and”; a condition that tells them apart may be missing. Identical values can stand only once. Results filed as inconclusive are left out. The source holds several records for some structures; these can differ, active in one and inactive in another. Activity calls are given as the source filed them. How the source made its calls, unless noted: active means hit-call score of the fitted dose curve at least 0.9, where 1 is the maximum; inactive means score below 0.9.

With `N#CSCSc1nc2ccccc2s1`, the call in experiment [1] was inactive.

Consider `CCCN(CCC)C(=O)SCC`, for which the molecule was classed as inactive in [2], in experiment [3], in experiment [4], in experiment [5], in [6] and in [7]. Moreover, the call in experiment [8] and in experiment [9] was inactive.

In the case of `OB(O)O`, the call in [2], in experiment [1], in experiment [3] and in [4] was inactive.

Regarding `CCCCC(CC)CN1C(=O)C2C3C=CC(C3)C2C1=O` (configuration not stated), the call in [2], in experiment [1], in experiment [3] and in experiment [4] was inactive.

With `COCCO`, the call in experiment [3] and in [4] was inactive.

For orientation: AC50 means the concentration giving half of the maximal activity seen. On to `CCN(CC)C(=O)c1cccc(C)c1`, for which the molecule was called inactive in experiment [3], in experiment [4], in experiment [5], in experiment [7], in experiment [8] and in experiment [9]. Besides, the AC50 in experiment [6] was 92700 nM (active).

On to `S=C(S)NCCNC(=S)S.[Mn+2].[S-]C([S-])=NCCN=C([S-])[S-].[Zn+2]`, for which the call in [2], in experiment [3], in [4], in experiment [6], in experiment [7] and in [8] was inactive. The molecule was called inactive in experiment [9].

`O=C(c1ccc(O)cc1O)c1ccc(O)cc1O`: the outcome in experiment [1] was inactive.

`C=CCOC(Cn1ccnc1)c1ccc(Cl)cc1Cl` (configuration not stated): the result in experiment [1] was inactive.

Take `O=C(Nc1ccc([N+](=O)[O-])cc1Cl)c1cc(Cl)ccc1O`: in [1], the molecule was classed as inactive.

For `CCCN(CCC)c1c([N+](=O)[O-])cc(C(F)(F)F)c(N)c1[N+](=O)[O-]`, the call in [1] was inactive.

In the case of `O=C(c1ccccc1)C1CCCCC1`, the call in [1] was inactive.

Turning to `Oc1ccc(C(c2ccc(O)cc2)C(Cl)(Cl)Cl)cc1`, the outcome in experiment [2], in experiment [1], in [3] and in experiment [4] was inactive.

Take `CCCCOCCOCCOCc1cc2c(cc1CCC)OCO2`: the result in experiment [2], in [3] and in experiment [4] was inactive.

Take `Cc1nn(C)c(Oc2ccccc2)c1C=NOCc1ccc(C(=O)OC(C)(C)C)cc1`: the AC50 was 9.23 nM (active) in experiment [2]; 1.28 nM (active) in [3]; 2.29 nM (active) in [4]; 6550 nM (active) in [5]; 5150 nM (active) in [6]; 21.5 nM (active) in [7]. The AC50 in experiment [9] is 3.39 nM (active). The call in experiment [1] and in [8] was inactive.

Regarding `O=C(O)c1ccccc1`, the outcome in [1], in experiment [3], in [4], in [6], in [7] and in [8] was inactive. For the same molecule, the molecule was called inactive in experiment [9].

For `CC(C)(C)[C@@H](O)[C@@H](Cc1ccc(Cl)cc1)n1cncn1`, the call in experiment [1] was inactive.

On to `CC(C)(c1ccc(O)cc1)c1ccc(O)cc1`, for which the result in [1], in experiment [3], in experiment [4], in experiment [7], in experiment [8] and in experiment [9] was inactive. Also, the values for the AC50 in [3] and in experiment [6] were 1950 nM (active) and 4920 nM (active), respectively.

In the case of `CCNc1nc(N)nc(Cl)n1`, the molecule was called inactive in experiment [1].

As to `S=C([S-])NCCNC(=S)[S-].[Mn+2]`, the call in experiment [2], in [3], in experiment [4], in experiment [6], in experiment [7] and in experiment [8] was inactive. Besides, the molecule was classed as inactive in experiment [9]. The results for the AC50 in experiment [5] and in experiment [10] were 14200 nM (active) and 2160 nM (active), respectively.

On to `CC(C)CCCCCCc1ccc(O)cc1`, for which, in [1], the molecule was called inactive.

As for `CSC(=O)c1cccc2nnsc12`, the result in experiment [2], in [1], in [3], in experiment [4], in [7] and in [8] was inactive. For the same molecule, in experiment [9], the outcome was inactive. Moreover, the AC50 in [6] is 796 nM (active).

`CC1(C)C(C=C(Cl)Cl)C1C(=O)OCc1cccc(Oc2ccccc2)c1` (configuration not stated): the AC50 was 26.4 µM (active) and 14.7 µM (active) in experiment [2]; 15 µM (active) and 5.01 µM (active) in experiment [3]; 15 µM (active) and 5.33 µM (active) in experiment [4]. Further, the outcome in experiment [1] and in experiment [9] was inactive.

On to `C#CCOC(=O)[C@@H](C)Oc1ccc(Oc2ncc(Cl)cc2F)cc1`, for which the AC50 in experiment [2] was 10.1 nM (active); in experiment [7] it was 26600 nM (active). The molecule was called inactive in experiment [3], in experiment [4], in experiment [5], in experiment [6], in [8] and in experiment [9].

Source of the values: PubChem BioAssay (EPA / NIEHS).
